The AC50 is the concentration at which the activity in the assay is half-maximal.

Active and inactive are the calls of the source. The calls were made as follows: active = hit-call score of the fitted dose curve at least 0.9, where 1 is the maximum; inactive = score below 0.9.

Read-out in the experiment: Vascular endothelial growth factor receptor 2 (Homo sapiens) (UniProt P35968)
The experiment in a line: BSK_4H_VEGFRII: BioMAP Diversity Plus: 4H Assay for Vascular endothelial growth factor receptor 2 (VEGFR2) Biomarker Activity (AID 2283031). As to conditions: primary human endothelial cells (HUVEC); actives raise or lower the signal. As for the experimental part: BSK_4H is a cell-based, multiplexed-readout assay that uses umbilical vein endothelium, a human vascular primary cell, with measurements taken at 24 hours after chemical dosing in a 96-well plate.BSK_4H_VEGFRII is an assay component measured in the BSK_4H assay. It measures VEGFRII antibody related to regulation of gene expression using ELISA technology.Data from the assay component BSK_4H_VEGFRII was analyzed into 1 assay endpoint. This assay endpoint, BSK_4H_VEGFRII, was analyzed with bidirectional fitting relative to DMSO as the negative control and baseline of activity. Using a type of binding reporter, gain or loss-of-signal activity can be used to understand changes in the signaling as they relate to the gene KDR. Furthermore, this assay endpoint can be referred to as a primary readout, because this assay has produced multiple assay endpoints where this one serves a signaling function. To generalize the intended target to other relatable targets, this assay endpoint is annotated to the kinase intended target family, where the subfamily is receptor tyrosine kinase.
The levels of cell surface (or secreted, indicated by the prefix "s") biomarker endpoints were measured by ELISA. Overt cytotoxicity to cells in confluent adherent cultures (all systems other than the BT system) was assessed by measuring total protein levels using sulforhodamine B (SRB) staining in parallel cultures at the time of biomarker measurements, indicated as SRB endpoints. For proliferation assays for adherent cell types, individual cell types are cultured at sub-confluence and relative cell numbers quantified by SRB staining at time points optimized for each system (48 h: 3C and CASM3C systems; 72 h: BT and HDF3CGF systems; 96 h: SAg system). SRB was performed by staining cells with 0.1% SRB after fixation with 10% TCA and reading wells at 560 nm.Viability and proliferation of PBMC (T cells) was quantified by Alamar Blue reduction for the SAg and BT systems. For PBMC viability (referred to as PBMC Cytotoxicity within the assay endpoint names), cells were plated (75,000/well in a 96-well plate) and then chemical samples added for 1 h before addition of activators, SEB and TSST-1 (20 ng/mL final concentration each). Cells were incubated for 90 h. Then, Alamar Blue (20 uL/well) (Invitrogen, Cat DAL1100) was added for 6 h, and the plates were read with a fluorescence microplate reader at 546/580 nm (excitation/emission). For PBMC proliferation, cells were plated and activated as above but incubated for only 16 h prior to addition of Alamar Blue. Plates were read after 6 h.
With `CCN(CC)c1nc(C)cc(OP(=S)(OC)OC)n1`, the outcome was inactive.

Take `Nc1c(Cl)c(Cl)nc(C(=O)O)c1Cl`: the result was inactive.

`O=C(Nc1ccccc1-c1ccc(Cl)cc1)c1cccnc1Cl`: the outcome was inactive.

For the compound `CCOC(=O)C(C)OC(=O)c1cc(Oc2ccc(C(F)(F)F)cc2Cl)ccc1[N+](=O)[O-]` (stereo not given), the result was inactive.

As to `N#Cc1c(Cl)cccc1Cl`, the result was inactive.

Consider `CC1(C)CON(Cc2ccccc2Cl)C1=O`, for which the outcome was inactive.

As to `CCCCOCN(C(=O)CCl)c1c(CC)cccc1CC`, the AC50 is 31.1 µM (active).

In the case of `CCCC(=NOCC)C1=C(O)CC(CC(C)SCC)CC1=O` (stereo not given), the outcome was inactive.

As for `OC(c1ccc(Cl)cc1)(c1ccc(Cl)cc1)C(Cl)(Cl)Cl`, the AC50 is 20 µM (active).

As for `O=P(O)(O)CCCl`, the result was inactive.

`COc1cc(Cl)c(OC)cc1Cl`: the outcome was inactive.

For the compound `Cc1nc(N(C)C)nc(OC(=O)N(C)C)c1C`, the result was inactive.

Take `COCc1cnc(C2=NC(C)(C(C)C)C(=O)N2)c(C(=O)O)c1` (stereo not given): the result was inactive.

Take `Cn1c(-c2ccccc2)cc(-c2ccccc2)[n+]1C`: the result was inactive.

For the compound `COC(=O)NC(=S)Nc1ccccc1NC(=S)NC(=O)OC`, the result was inactive.

As to `CCCN(CC)CC1COC2(CCC(C(C)(C)C)CC2)O1` (stereo not given), the result was inactive.

Regarding `O=C(O)c1c(Cl)ccc2cc(Cl)cnc12`, the outcome was inactive.

Turning to `Cc1cc(C)nc(Nc2ccccc2)n1`, the outcome was inactive.

As for `Cc1cnc(C2=NC(C)(C(C)C)C(=O)N2)c(C(=O)O)c1` (stereo not given), the outcome was inactive.

For `N#CN=C1SCCN1Cc1ccc(Cl)nc1`, the result was inactive.

For `CC(C)C1(C)N=C(c2ncccc2C(=O)O)NC1=O` (stereo not given), the outcome was inactive.

As for `O=C1C2CC=CCC2C(=O)N1SC(Cl)(Cl)Cl` (stereo not given), the outcome was inactive.

On to `Nc1c(Cl)c(F)nc(OCC(=O)O)c1Cl`, for which the result was inactive.

Take `Cc1ccc(N=CN(C)C=Nc2ccc(C)cc2C)c(C)c1`: the AC50 is 26 µM (active).

`CCOP(=S)(OCC)Oc1nc(Cl)n(C(C)C)n1`: the result was inactive.

On to `O=c1n(Cl)c(=O)n(Cl)c(=O)n1Cl`, for which the outcome was inactive.

`C=C(C)CN(CC)c1c([N+](=O)[O-])cc(C(F)(F)F)cc1[N+](=O)[O-]`: the result was inactive.

In the case of `CSC(=O)c1c(C(F)F)nc(C(F)(F)F)c(C(=O)SC)c1CC(C)C`, the result was inactive.

Turning to `CC(C)=CC1C(C(=O)OCc2coc(Cc3ccccc3)c2)C1(C)C` (stereo not given), the outcome was inactive.

Take `COCC(C)N(C(=O)CCl)c1c(C)csc1C` (stereo not given): the outcome was inactive.

Regarding `CC(C)Oc1cccc(NC(=O)c2ccccc2C(F)(F)F)c1`, the outcome was inactive.

On to `CC(C)(C)C(=O)C(Oc1ccc(Cl)cc1)n1cncn1` (stereo not given), for which the outcome was inactive.

In the case of `CCCCC(O)(Cn1cncn1)c1ccc(Cl)cc1Cl` (stereo not given), the result was inactive.

Turning to `Clc1nc(Cl)nc(Nc2ccccc2Cl)n1`, the outcome was inactive.

`CCCCC(C#N)(Cn1cncn1)c1ccc(Cl)cc1` (stereo not given): the outcome was inactive.

With `COc1cc(OC)nc(NC(=O)NS(=O)(=O)c2ncccc2OCC(F)(F)F)n1`, the outcome was inactive.

For the compound `COP(=O)(OC)O/C(C)=C/C(=O)N(C)C`, the result was inactive.

As to `CCNP(=S)(OC)O/C(C)=C/C(=O)OC(C)C` (stereo not given), the result was inactive.

Turning to `CS(=O)(=O)c1ccc(C(=O)C2C(=O)CCCC2=O)c([N+](=O)[O-])c1`, the outcome was inactive.

In the case of `COc1ccc(-c2ccccc2)cc1NNC(=O)OC(C)C`, the outcome was inactive.

Values taken from PubChem BioAssay (EPA / NIEHS).
